Screening results from PubChem.
Pol beta inh-1 = qHTS Assay for Inhibitors of DNA Polymerase Beta. Pol beta primer extension/strand displacement, fluorescence kinetic. P06746. 340,000 compounds, 1.3% hits. Potency, µM (top dose mostly 114 µM), for the others: top-dose activity change, negative = inhibition, actives largely listed as inhibitors; also: potency is read from the fitted curve at half-maximal effect; % is scaled to controls: 0 for no effect and ±100 for the full control effect
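Preincubation: enzyme (10 nM) with compound, 15 min, RT. Reaction: substrate added to 50 nM final. Reads: 0 and 10 min. Analysis: normalized, Hill fit.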
POLI inh = qHTS for Inhibitors of Polymerase Iota. Pol iota fluorescent replication assay, 10 min. Potency, µM (doses to about 115 µM), inactives show at the highest dose activity, negative = inhibition, most hits filed as inhibitors. 390,000 compounds, 1% hits. AID 588590, 2011; also: potency is read from the fitted curve at half-maximal effect
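Fluorescent replication assay read twice, at 0 min and 10 min after adding 50 nM (final) substrate. Enzyme (10 nM) and compounds were first incubated 15 min at room temperature; enzyme-free buffer wells were negative controls.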
Pol eta inh-1 = qHTS for Inhibitors of Polymerase Eta; 390,000 compounds, 1.2% hits; DNA polymerase eta (Homo sapiens), Q9Y253; recombinant Pol eta, fluorescent DNA replication assay; AID 588591, 2011; Potency, µM (top dose mostly 114 µM), inactives show at the highest dose activity change, negative = inhibition, most hits filed as inhibitors; also: potency is read from the fitted curve at half-maximal effect; % is scaled to controls: 0 for no effect and ±100 for the full control effect
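Fluorescent replication assay: 50 nM final substrate added after a 15 min room-temperature compound preincubation with 10 nM enzyme. Signal taken at 0 min and again at 10 min.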
Pol kappa inh-1 = qHTS for Inhibitors of Polymerase Kappa; Potency, µM (titrated, usually from 107 µM), inactives show at the highest dose activity, negative = inhibition, most hits filed as inhibitors; DNA polymerase kappa (Homo sapiens), Q9UBT6; 400,000 compounds, 0.53% hits; purified Pol kappa, fluorescent DNA synthesis assay, 10 min; also: potency is read from the fitted curve at half-maximal effect; % is scaled to controls: 0 for no effect and ±100 for the full control effect
Target sequence (Q9UBT6 whole entry, looked up): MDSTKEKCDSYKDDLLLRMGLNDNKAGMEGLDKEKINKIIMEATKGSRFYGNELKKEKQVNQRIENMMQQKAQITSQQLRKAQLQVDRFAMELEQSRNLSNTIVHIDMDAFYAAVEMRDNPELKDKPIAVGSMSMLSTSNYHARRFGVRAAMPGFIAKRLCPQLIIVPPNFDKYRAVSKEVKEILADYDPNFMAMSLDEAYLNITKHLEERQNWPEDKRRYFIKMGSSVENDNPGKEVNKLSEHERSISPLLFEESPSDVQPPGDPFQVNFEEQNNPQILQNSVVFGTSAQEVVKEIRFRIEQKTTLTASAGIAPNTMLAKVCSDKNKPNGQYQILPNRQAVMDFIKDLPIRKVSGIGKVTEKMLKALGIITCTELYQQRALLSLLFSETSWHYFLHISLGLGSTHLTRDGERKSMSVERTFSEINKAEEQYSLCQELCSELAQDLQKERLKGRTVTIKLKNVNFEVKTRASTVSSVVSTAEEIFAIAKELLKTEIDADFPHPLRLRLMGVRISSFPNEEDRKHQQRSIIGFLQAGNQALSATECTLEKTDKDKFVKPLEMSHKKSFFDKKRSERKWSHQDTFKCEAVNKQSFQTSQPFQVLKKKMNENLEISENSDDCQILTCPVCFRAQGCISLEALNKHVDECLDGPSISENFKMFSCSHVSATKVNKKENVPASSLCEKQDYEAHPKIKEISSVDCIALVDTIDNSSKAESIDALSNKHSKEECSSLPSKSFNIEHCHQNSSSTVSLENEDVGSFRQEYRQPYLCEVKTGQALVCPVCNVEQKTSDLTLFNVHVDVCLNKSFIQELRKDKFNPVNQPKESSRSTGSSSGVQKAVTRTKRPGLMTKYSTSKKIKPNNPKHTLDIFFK
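Pol kappa 10 nM + cpd, 15 min RT; start w/ substrate 50 nM final; fluorescence kinetic read, 0 and 10 min. Neg ctrl: buffer, no enzyme.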
TDP1 block = qHTS Assay for Inhibitors of Tyrosyl-DNA Phosphodiesterase (TDP1) | recombinant TDP1, AlphaScreen DNA substrate cleavage | Potency, µM (top dose mostly 130 µM), without a hit: at the highest dose activity change, negative = inhibition, usual class: inhibitors | 350,000 compounds, 0.28% hits; also: potency is read from the fitted curve at half-maximal effect; % is scaled to controls: 0 for no effect and ±100 for the full control effect; nearly all actives have a fitted effect of over 40% in size
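Tdp1 1 nM final; 15 min RT w/ cpd; substrate 15 nM, 5 min; beads 10 ug/ml, 10 min; AlphaScreen read. Neg ctrl: no enzyme.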
FEN1 inh-1 = qHTS Assay for the Inhibitors of Human Flap endonuclease 1 (FEN1); 390,000 compounds, 0.35% hits; Potency, µM (series often up to 114 µM), for inactives: at the highest dose activity change, negative = inhibition, usual class: inhibitors; Recombinant FEN1 flap cleavage, fluorescence, 15 min; P39748; also: potency is read from the fitted curve at half-maximal effect; % is scaled to controls: 0 for no effect and ±100 for the full control effect; nearly all actives have a fitted effect of over 65% in size
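Steps: FEN1 (10 nM) dispensed; compound added by pin tool; 15 min at room temperature; substrate added to 50 nM final; reads at 0 min and 15 min; data normalized and fitted (four-parameter Hill).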
Pol beta inh-2 = Inhibitors of DNA Polymerase Beta: Hit validation; shares compounds with Pol beta inh-1; Pol beta primer extension/strand displacement, fluorescence kinetic; Potency, µM, hits mostly inhibitors; 250 compounds, 87% hits; AID 540280, 2011; calls by dose curve; also: potency is read from the fitted curve at half-maximal effect
Klenow inh = Inhibitors of DNA Polymerase Beta: Hit Validation in Klenow Fragment Assay; 250 tested, under 10 active; shares compounds with Pol beta inh-1; Klenow exo- polymerase counter-screen, fluorescent DNA substrate; activity change, negative = inhibition, % at 57.1 µM
HIV RT inh = Inhibitors of DNA Polymerase Beta: Hit Validation in HIV-RT Assay. 250 tested, under 10 active. HIV-1 RT polymerase activity, counter-screen. AID 540301, 2011. activity % (negative = inhibition, positive = activation), % at 57.1 µM. shares compounds with Pol beta inh-1
POLB valid = Inhibitors of DNA Polymerase Beta: Hit Validation in Radiolabeled Extension Assay. shares compounds with Pol beta inh-1. radiolabeled primer extension gel assay, phosphorimager. inhibition, % at 10 µM. 110 compounds, 91% hits;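 active = inhibition at 10 µM of 30% or more; inconclusive = no clear call, values can overlap the other calls; inactive = inhibition at 10 µM under 30%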
TbPGK inh = qHTS for inhibitors of Phosphogylcerate Kinase: Hit Validation Screen; 500 compounds, 79% hits; shares compounds with Pol kappa inh-1; Potency, µM (titrated, usually from 57.5 µM), for inactives: top-dose activity change, negative = inhibition, most hits filed as inhibitors; TbPGK coupled GAPDH assay, Kinase-Glo luminescence; also: potency is read from the fitted curve at half-maximal effect; % is scaled to controls: 0 for no effect and ±100 for the full control effect; nearly all actives have a fitted effect of over 65% in size
POLI cherry-pick = qHTS for Inhibitors of Polymerase Iota: Confirmatory Assay for Cherry-picked Compounds; 1,500 compounds, 77% hits; Pol iota primer extension, TAMRA/BHQ fluorescence; shares compounds with Pol kappa inh-1; AID 720496, 2013; Potency, µM, hits mostly inhibitors; also: potency is read from the fitted curve at half-maximal effect
Pol kappa inh-2 = qHTS for Inhibitors of Polymerase Kappa: Confirmatory Assay for Cherry-picked Compounds | shares compounds with Pol eta inh-1 | purified Pol-kappa, fluorescent strand-displacement substrate | Potency, µM, hits mostly inhibitors | 920 compounds, 76% hits | AID 720501, 2013; also: potency is read from the fitted curve at half-maximal effect
Pol eta inh-2 = qHTS for Inhibitors of Polymerase Eta: Confirmatory Assay for Cherry-picked Compounds; AID 720502, 2013; Pol eta primer extension, TAMRA/BHQ fluorescence, 10 min; shares compounds with Pol eta inh-1; 2,600 compounds, 64% hits; Potency, µM, hits mostly inhibitors; also: potency is read from the fitted curve at half-maximal effect
FEN1 inh-2 = qHTS Assay for the Inhibitors of FEN1: Confirmatory Assay for Cherry-picked Compounds; shares compounds with FEN1 inh-1; 880 compounds, 79% hits; Potency, µM, hits mostly inhibitors; FEN1 flap cleavage, TAMRA/BHQ2 fluorogenic DNA substrate; also: potency is read from the fitted curve at half-maximal effect; nearly all actives have a fitted effect of over 60% in size
* hit, by the source's call; ? = inconclusive; . = not tested or not shown; [ ] = another dose, or the depositor's remark. In the library only some 2.4% were active in any assay of this set; here they are far more common. Unless noted, calls follow the shape of the dose curve; as a rule, active = well fitted curve in the direction sought with a large enough effect; inconclusive = small, poorly fitted or top-dose-only effect, or another doubt; inactive = no such curve, though single readings can be large; an effect the other way counts as inactive or inconclusive.

SMILES	Pol beta inh-1	POLI inh	Pol eta inh-1	Pol kappa inh-1	TDP1 block	FEN1 inh-1	Pol beta inh-2	Klenow inh	HIV RT inh	Pol eta inh-2	others
COc1ccccc1/C=c1\sc2nc(-c3ccco3)nn2c1=O	10µM*	18µM*	8.9µM*	32µM*	.	50µM*	28*	-32	4	19*	POLB valid=95*;POLI cherry-pick=42*;FEN1 inh-2=?
O=S(=O)(Nc1nccs1)c1ccc(Nc2nnc(-c3ccccc3)c3ccccc23)cc1	14µM*	?	?	-18%	-2%	89µM*	35*	1	31	.	FEN1 inh-2=?
CCn1c(SCC(=O)c2ccc(O)c(O)c2)nnc1-c1ccccc1OC	10µM*	10µM*	1.4µM*	20µM*	2%	2%	8.9*	-10	?	30*	TbPGK inh=7.3µM*;POLI cherry-pick=?;Pol kappa inh-2=17*
COc1ccccc1CNC(=O)C(=O)NCC(c1cccs1)S(=O)(=O)c1ccccc1 (stereo not given)	-14%	10%	-6%	-7%[60.1 µM]	-5%	-5%	.	.	.	.
COc1ccc(Cl)cc1C(=O)NCCN(C)C	14%	10%	7%	-23%	2%	-3%	.	.	.	.
Cc1cc2n(n1)CCC(=O)N2Cc1ccc(C(=O)Nc2ccc(Br)c(C)c2)cc1	0%	6%	-17%	-9%	-6%	-9%	.	.	.	.
O=C(COC(=O)c1ccc(S(=O)(=O)NCc2ccco2)cc1)Nc1ccc(Cl)cn1	16µM*	22µM*	20µM*	79µM*	.	-7%	22*	-16	4	76*	POLB valid=100*
Cc1ccccc1NC(=O)CSc1nc(-c2ccco2)nc2cc(=O)[nH]n12	?	?	-7%	-44%	.	13%	.	.	.	.
CCOc1ccc(CCNC(=O)CCSCc2cccc(Cl)c2)cc1OCC	-1%	22%	-21%	-15%[60.1 µM]	3%	-12%	.	.	.	.
CCNC(=O)C1CC(=O)N(Cc2ccc3c(c2)OCO3)C(=Nc2ccc(F)cc2)S1 (stereo not given)	?	-10%	0%	-7%	-1%	-9%	.	.	.	.
N#Cc1c(-c2ccccc2)c(C#N)c2nc3ccccc3n2c1N	-8%	16µM*	-6%	-35%	-14%	-4%	.	.	.	.	POLI cherry-pick=?
O=C(NCc1ccco1)c1c2c(nc3ccccc13)CCC2	11µM*	8.9µM*	3.2µM*	32µM*	.	?	25*	-6	10	85*	POLB valid=99*;POLI cherry-pick=?
Cc1ccc2onc(CNC(=O)N3CCN(c4cc(Cl)ccc4C)CC3)c2c1	29%	-3%	-21%	-8%	-5%	-19%	.	.	.	.
CN(CCC#N)C(=O)COC(=O)c1c2c(nc3ccccc13)/C(=C/c1ccco1)CC2	8.9µM*	3.2µM*	6.3µM*	20µM*	.	50µM*	22*	-27	6	54*	POLI cherry-pick=30*;FEN1 inh-2=67*
CCc1nc2oc3ccccc3c(=O)c2cc1C(=O)OC	29%	128%	-19%	-4%	.	3%	.	.	.	.
Cc1cc(C)cc(Nc2cc(C(=O)NC3CCCCC3)c3ccccc3n2)c1	14%	-2%	-28%	-7%	0%	4%	.	.	.	.
COc1cc(C(=S)N2CCN(c3ccccc3Cl)CC2)cc(O)c1O	10µM*	?	20µM*	71µM*	0%	?	2.5*	-16	-9	76*	FEN1 inh-2=15*
C=C(C)CCOC(=O)C(CC(=O)O)NCc1ccco1 (stereo not given)	8.9µM*	-7%	11µM*	?	.	6%	35*	-7	10	27*	Pol kappa inh-2=19*
CC(C)(C)c1ccc(Nc2nc(C#N)nc(NC3CCCC3)n2)cc1	.	.	.	.	-2%	.	.	.	.	.
CCCCc1cc(=O)oc2cc(C)c(CN3CCCC3)c(O)c12	5µM*	11µM*	20µM*	?	.	?	35*	1	12	30*
O=C(O)c1ccc(CSc2nc3ccc(NC(=O)c4ccccc4C(=O)O)cc3s2)cc1	1%	?	25µM*	-12%	-2%	?	.	.	.	?	POLI cherry-pick=?;Pol kappa inh-2=84*
